Data taken from PubChem BioAssay (Tox21).
Values joined by “and” are separate entries in the source; they are usually repeats but may differ in a detail not shown here. Equal entries are not always repeated. Inconclusive results are not listed. A number with no mark means an inactive call. Active and inactive are the calls of the source. Calls follow the shape of the full dose curve.

Experiment: Nuclear factor erythroid 2-related factor 2/antioxidant responsive element (Nrf2/ARE) small molecule agonists: luciferase reporter gene qHTS assay in human keratinocytes (AID 1919969); also: nearly all actives have a fitted effect of over 35% in size
Settings: KeratinoSens HaCaT ARE-luciferase, luminescence, 24 h; series mostly up to 92.4 µM; activity, positive = activation: at the top concentration
Description: National Center for Advancing Translational Sciences [NCATS]
Division of Preclinical Innovation [DPI]
U.S. Environmental Protection Agency [EPA]
National Institutes of Environmental Health Sciences [NIEHS]
National Toxicology Program [NTP]
U.S. Food and Drug Administration [FDA]
Oxidative stress has been implicated in the pathogenesis of a variety of diseases ranging from cancer to neurodegeneration. The antioxidant response element (ARE) signaling pathway plays an important role in the amelioration of oxidative stress. The KeratinoSens (Givaudan, Switzerland) is an in vitro test method which quantifies luciferase induction as a measure of activation of Keap1-Nrf2-antioxidationt/electrophile response element (ARE) dependant pathway in HaCaT human keratinocytes stably transfected with a selectable plasmid. The KeratinoSens assay is a cell-based assay with a reporter cell line to detect potential skin sensitizers by their ability to induce the Nrf2/ARE-response. The activation of the report gene under culture conditions can be detected by ONE-Glo Luciferase Assay System (Promega, Madison, WI). This cell line has been used to screen the Tox21 10K compound library to identify agonists that induce oxidative stress. The cytotoxicity of the Tox21 compound library against the KS-ARE cell line was tested in parallel by measuring the cell viability using CellTiter- Fluor assay system (Promega, Madison, WI) in the same wells.
HaCaT derived cell line KeratinoSens were dispensed at 1,500 cells/5uL/well in 1536-well white wall/solid bottom plates using a Multidrop Combi (ThermoFisher Scientific, Waltham, MA) dispenser. After the assay plates were incubated at 37 C/5% CO2 for 5 h, 23 nL of compounds dissolved in DMSO, positive controls or DMSO only was transferred to the assay plate by a pintool workstation (Kalypsys, San Diego, CA). The plates were incubated at 37 C/5% CO2 for 23 h, followed by addition of 1uL/well of CellTiter-Fluor reagent into the assay plates using a Flying Reagent Dispenser (Aurora Discovery, San Diego, CA) for cell viability readout that measures cytotoxicity. After 1 h incubation at 37 C/5% CO2 the fluorescence intensity was measured using a ViewLux (PerkinElmer, Shelton, CT) plate reader. Then 4uL/well of One-Glo were added using a Flying Reagent Dispenser. After the plates were incubated at room temperature for 30 min, the luminescence intensity in the assay plates was measured using ViewLux plate reader.
% is scaled to controls: 0 for no effect and ±100 for the full control effect; potency is read from the fitted curve at half-maximal effect.

| SMILES | activity, positive = activation | Potency |
| --- | --- | --- |
| CC1Sc2c(C(=O)O)c(=O)c3cc(F)c(N4CCNCC4)cc3n21 (stereo not given) | -6.97% [at 42.5 µM] | – |
| O=C(NC(=O)c1c(F)cccc1F)Nc1cc(Cl)c(Oc2ncc(C(F)(F)F)cc2Cl)c(Cl)c1 | -6.95% | – |
| CCN(CC)c1c([N+](=O)[O-])cc(C(F)(F)F)c(N)c1[N+](=O)[O-] | 8.31% | – |
| CC(C)CP(=S)(S)CC(C)C | – | 15.4 µM (active) |
| CCOP(=O)(NC(C)C)Oc1ccc(SC)c(C)c1 (stereo not given) | – | 15.4 µM (active) |
| Oc1cc(Cl)c(Cl)c(Cl)c1Cl | – | 53.2 µM (active) |
| CCCSC(=O)N(CCC)CCC | -0.469% | – |
| O=C1OC(CCN2CCCCC2)OC1(c1ccccc1)c1ccccc1 (stereo not given) | – | 29.8 µM (active) |
| CC(C)NCC(O)c1ccc(N)c(C#N)c1 (stereo not given) | -4.19% [at 42.5 µM] | – |
| CCOP(=S)(OCC)Oc1ccc(S(C)=O)cc1 (stereo not given) | -13.4% | – |
| C[C@@H](N)[C@@H](O)c1ccccc1 | 11.6% [at 42.5 µM] | – |
| CCC(C)c1cc([N+](=O)[O-])cc([N+](=O)[O-])c1OC(=O)C=C(C)C (stereo not given) | – | 24.3 µM (active) |
| COP(=S)(NC(C)C)Oc1ccc(C)cc1[N+](=O)[O-] (stereo not given) | 3.69% | – |
| N#CCc1ccc(Cl)cc1 | -2.97% | – |
| CCC1(c2cccc(O)c2)CCCCN(C)C1 (stereo not given) | 4.81% [at 42.5 µM] | – |
| CC1(C)C(/C=C(\Cl)C(F)(F)F)C1C(=O)OC(C#N)c1cccc(Oc2ccccc2)c1 (stereo not given) | 0.481% | – |
| Oc1cccc(Cl)c1Cl | 0.625% | – |
| O=NN(CCO)CCO | 4.9% | – |
| C#CC(O)(C=CCl)CC (stereo not given) | 0.325% [at 42.5 µM] | – |
| Cn1c(CCCC(=O)O)nc2cc(N(CCCl)CCCl)ccc21 | -4.93% [at 42.5 µM] | – |

| SMILES | activity, positive = activation | Potency |
| --- | --- | --- |
| CCC[CH2][Sn]([CH2]CCC)([O]C(C)=O)[O]C(C)=O | – | 0.0978 µM (active) |
| CCCN(CCC)c1c([N+](=O)[O-])cc(C(F)(F)F)cc1[N+](=O)[O-] | – | 19.3 µM (active) and 61.1 µM (active) |
| O=C(O)C(O)C(O)C(=O)O (stereo not given) | -0.35% | – |
| CCC1(CCC(C)C)C(=O)NC(=O)NC1=O | -2.86% | – |
| Brc1cccc(-c2ccccc2)c1 | 0.883% | – |
| CN1C[C@@H](NS(=O)(=O)N(C)C)C[C@@H]2c3cccc4c3c(cn4C)C[C@H]21 | 0.47% [at 42.5 µM] | – |
| CC[C@H]1C[C@H]2[C@@H]3CCC4=CC(=O)CC[C@@H]4[C@H]3CC[C@]2(C)[C@H]1O | – | 11.9 µM (active) |
| COc1cc(CCN)cc(OC)c1OC | 2.68% | – |
| CCC1(c2ccccc2)C(=O)N=C(O)NC1=O (stereo not given) | -8.27% | – |
| Cc1cc2c3c(c1)C(c1ccccc1)=N[C@@H](NC(=O)c1ccncc1)C(=O)N3CC2 | -17.4% | – |
| O=c1[nH]c2ccccc2n1C1CCNCC1 | 3.41% [at 42.5 µM] | – |
| NP(N)(=O)NC(=O)c1ccc(F)cc1 | 4.15% [at 42.5 µM] | – |
| CCCC[N+]1(C)[C@@H]2CC(OC(=O)[C@H](CO)c3ccccc3)C[C@H]1[C@@H]1O[C@@H]12 (stereo not given in full) | -4.15% [at 42.5 µM] | – |
| CO/N=C(/C(=O)OC)c1ccccc1COc1ccccc1C | -8.92% | – |
| CN1[C@@H]2CC[C@H]1CC(O)C2 (stereo not given in full) | -0.96% | – |
| c1ccc2c(c1)[nH]c1cnccc12 | 10.9% | – |
| CC1=C(C(=O)Nc2ccccc2)S(=O)(=O)CCO1 | – | 10.9 µM (active) |
| CCOP(=S)(OCC)SCn1nnc2ccccc2c1=O | 6.77% | – |
| N#CC(C#N)=C(C#N)C#N | 6.6% | – |
| CC(Cl)(Cl)Cl | 0.269% | – |
